From PubChem BioAssay AID1347056 (Sanford-Burnham Center for Chemical Genomics, 2019)
Out of some 360,000 compounds screened, about 3,600 (1%) were called active. The sample as a whole holds a higher share of actives than the screen did. Values without a mark were called inactive.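 Rule for the calls: active = compounds whose plate-normalised and pattern-corrected inhibition of the luciferase reporter signal at the single screening dose is 50% or more; inactive = the rest.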

Experiment: inhibitors of TROY-driven NF-kB signaling, primary screen, Q293 LMP1-TROYcd cells, NF-kB luciferase, uHTS (AID 1347056)
Conditions: Q293 LMP1-TROYcd NF-kB luciferase reporter, 4 h; at 10 µM; stronger effect = higher value

| Compound | inhibition |
| --- | --- |
| COc1ccccc1-c1oc2ccccc2c1C#CCCCCO | 2.78% |
| COc1cccc(N=c2oc3c(C)ncc(CO)c3cc2C(N)=O)c1 | -39.2% |
| CCOC(=O)C1CCCN(C(=O)c2ccc(C)c(F)c2)CC1 (stereo not given) | 1.56% |
| CC(C)(C)NC(=O)c1ccc(Cn2cc(C(F)(F)F)ccc2=O)cc1 | 9.78% |
| O=C(CNCc1ccc(F)cc1)Nc1ccccc1-c1ccccc1 | 25.9% |
| COc1cccc(NC(=O)c2ccc3c(SCC(=O)O)c4c(nc3c2)CCCC4)c1 | -30.4% |
| Oc1c(Cl)cc(Cl)c(Cl)c1Cc1c(O)c(Cl)cc(Cl)c1Cl | 80.3% (active) |
| CCCn1c(C)cc(C(=O)COC(=O)c2c(C)nn(-c3ccccc3)c2C)c1C | -3.58% |
| COc1ccc(OC)c(NC(=O)CN(C)CCOc2ccc(Br)cc2)c1 | 9.37% |
| CC(=O)c1cc(CN2CCC(n3nccc3NC(=O)c3ccccc3Cl)CC2)cs1 | -6.73% |
| CN1CCN(C(=O)c2ccc(-c3ccc(Br)cc3)o2)CC1 | -59.3% |
| COc1ccccc1N(C)S(=O)(=O)c1ccc(Cl)c(C(=O)Nc2ccncc2)c1 | -12.4% |
| Fc1ccc2nc(-c3ccccc3)nc(SCc3nnc(-c4ccccc4)o3)c2c1 | -9.52% |
| C=CCC1(CC=C)CCCN1C(=O)CC1C(=O)NCCN1Cc1ccccc1OC (stereo not given) | -17.8% |
| COc1cccc(NC(=O)Nc2ccc(F)cc2)c1 | -52.4% |
| COc1cccc(-c2cc3nc4c(c(N5CCC6(CC5)OCCO6)n3n2)CCCC4)c1 | 7.88% |
| Cc1ccc(NC(=O)Cc2nnc(SCC(=O)Nc3nncs3)n2C)cc1 | -1.88% |
| CC(C)CCN1C(=O)c2ccc(C(=O)Nc3cccc(S(N)(=O)=O)c3)cc2C1=O | 63.2% (active) |
| CN(CC(=O)NC1CCCC1)S(=O)(=O)c1cnc[nH]1 | 7.95% |
| COc1ccccc1OCCNc1cc(N2CCOCC2)ccc1[N+](=O)[O-] | -25% |
| Cc1cc(=O)c2ccc(NC(=O)c3ccccc3)cc2[nH]1 | -14.4% |
| CC1CCCN(C(=O)Cn2c(=O)oc3ccccc32)C1 (stereo not given) | -6.27% |
| Cc1cc(Br)cn2c(Cc3ccccc3C(F)(F)F)c(C3CCCCC3)nc12 | 15.5% |
| Cc1nc2cc(NC(=O)CSc3nc4c(C)cccc4cc3C#N)ccc2s1 | 4.28% |

| Compound | inhibition |
| --- | --- |
| Cc1noc(C)c1COc1cccc(C(=O)Nc2cccnc2)c1 | 11.8% |
| N/C(=N\OC(=O)Cc1ccc([N+](=O)[O-])cc1)c1ccccn1 | 71.7% (active) |
| Cc1ccc(CC(=O)Nc2cccc(C#N)c2)cc1 | 5.18% |
| O=C(NCCc1ccccn1)c1cc(-c2ccc(Cl)cc2)nc2ccccc12 | 15.8% |
| Cc1ccc(SCC(=O)Nc2ccc3c(c2)OCCO3)cc1 | -62.5% |
| O=C(Nc1nnc(COc2ccccc2)s1)Nc1ccccc1F | -7.72% |
| Cc1sc(NC(=O)C2=COCCO2)c(C#N)c1C | -29.2% |
| COc1ccc(C(=O)Nc2ccccc2C(=O)N/N=C/c2ccc(O)c(OC)c2)cc1 | 84.9% (active) |
| CCOC(=O)Cn1c(O)c(N=NC(=O)CNC(=O)Cc2ccccc2)c2ccccc21 | -7.61% |
| O=C1/C(=C\Nc2ccccc2)CCN1c1ncccn1 | -49.4% |
| Cc1cccc(CS(=O)(=O)c2ncc(Cl)c(C(=O)Nc3ccc(F)cc3)n2)c1 | 70.8% (active) |
| COCCN(C(=O)CCC(=O)Nc1ccccn1)C(C(=O)NCCC(C)C)c1ccc(OC)cc1 (stereo not given) | 5.49% |
| C[N+](C)(C)CCNC(=O)c1c[nH]c2ccccc12 | -5.29% |
| COC(=O)c1sc(NC(=O)c2ccc(OC)cc2OC)nc1C | 66.7% (active) |
| CC1O[C@H](OC2C(COC3OC(CO)C(O)[C@H](O)C3O)OC(OC3CC[C@]4(C)C(CC[C@@]5(C)[C@@H]4C=C[C@]46OC[C@@]7(CCC(C)(C)C[C@H]74)C(O)C[C@@]56C)C3(C)C)C(O)C2O)C(O)C(O)C1O (stereo not given in full) | -9.36% |
| COC(=O)CSc1snnc1-c1ccc(Cl)c(Cl)c1 | -45.5% |
| Cc1cccc(OC(C)C(=O)N2CCc3ccccc3C2)c1 (stereo not given) | -6.07% |
| CC(=O)Nc1sc2c(c1C(c1cccc(F)c1)N1CCN(CCO)CC1)CCCC2 (stereo not given) | -6.54% |
| CC1=CC(=NNS(=O)(=O)c2ccc([N+](=O)[O-])cc2)CC(C)(C)C1 | -0.66% |
| O=C1c2ccccc2C2=Nc3ccccc3SC(c3ccccc3F)C12 (stereo not given) | 63.5% (active) |
| COc1ccc(-n2ncc3c(N4CCCc5ccccc54)ncnc32)cc1 | 62.1% (active) |
| COc1ccc(CNC(=O)CN(c2ccc(OC)c(Cl)c2)S(=O)(=O)c2ccc(C)cc2)cc1 | -0.8% |
| Cc1ccc2c(c1)N(CC(=O)N1CCCC(C)C1)C(=O)CO2 (stereo not given) | -0.08% |
| CCCNC(=O)c1ccccc1NC(=O)CSCc1ccc(OC)cc1 | -1.25% |

| Compound | inhibition |
| --- | --- |
| Cc1ccc(NC(=S)N(CCCN2CCCC2)Cc2cccn2Cc2ccc(Cl)cc2)cc1 | -45.1% |
| Cc1csc(NC(=O)NC2(C(F)(F)F)Oc3ccccc3O2)n1 | -1.84% |
| COc1ccccc1C1C(C#N)=C(N)Oc2c1c(-c1ccccc1)nn2-c1ccccc1 (stereo not given) | 62% (active) |
| Nc1nnc(SCC(=O)NC2CCCc3ccccc32)s1 (stereo not given) | 21% |
| O=C1COc2ccc(C(=O)CSc3ccc(Br)cc3)cc2N1 | 6.67% |
| c1ccc(Cc2c(-c3ccco3)nc3c4ccccc4ccn23)cc1 | 3.44% |
| CC(=O)Nc1cccc(C(=O)OCC(=O)NCc2cc(C)c(O)c(C)c2)c1 | -29% |
| Cc1ccc(N2CCN(c3ccc([N+](=O)[O-])cn3)CC2)c(C)c1 | 5.6% |
| Cn1nccc1C(=O)NC1CCCc2c1cnn2-c1ccc(F)cc1F (stereo not given) | 28% |
| CN1C(=O)c2ccc(NC(=O)C3CCCCC3)cc2C1=O | -41% |
| O=C(Cn1c(-c2cscn2)nc2ccccc21)Nc1ccc(Cl)cc1 | 6.66% |
| COc1ccc(/C=C/c2noc(-c3ccccc3OC(C)=O)n2)cc1 | 48.6% |
| CCOc1ccc(C(C(=O)NC2CCCC2)N(C(=O)c2snc(C(N)=O)c2N)C2CCCC2)cc1 (stereo not given) | -0.96% |
| O=C(N/N=C/c1ccsc1)c1cc(O)cc(O)c1 | -3.65% |
| Cc1ccc(CNCc2ccc3c(c2)OCO3)c(C)c1 | -5.84% |
| COc1ccccc1CNc1nc(Nc2ccccc2Cl)c2sccc2n1 | 42.1% |
| O=C(COc1ccc([N+](=O)[O-])cc1)Nc1cccc(C(=O)Nc2ccccc2C(=O)O)c1 | 13.9% |
| O=C(Nc1ccccc1F)c1ccc(Cn2cc(Br)cn2)cc1 | -34.2% |
| Cc1cc(C(=O)COC(=O)CNC(=O)c2ccc(F)cc2)c(C)n1Cc1ccco1 | 71.1% (active) |
| Cc1ccc(NC(=O)Nc2ccc3oc(C)nc3c2)cc1 | -27.6% |
| Cc1ccc(C(=O)N/C(=C\c2ccc(F)cc2)C(=O)NCCN2CCOCC2)cc1 | -5.95% |
| C=CCc1c(C)nc2cc(-c3ccccc3)[nH]n2c1=O | -9.98% |
| CC(=O)c1c(C)[nH]c(C(=O)COC(=O)c2cccc(S(=O)(=O)N(C)c3ccccc3)c2)c1C | 71% (active) |
| CC(=O)c1c(C)[nH]c(C(=O)OCC(=O)Nc2sc3c(c2C#N)CCCC3)c1C | 52.3% (active) |

| Compound | inhibition |
| --- | --- |
| CC(=O)c1cccc(-c2cnc3c(NC=O)cc(-c4cccc(C(=O)N(C)C)c4)cn23)c1 | -8.12% |
| NC(=O)c1cc(S(=O)(=O)N2CCCC2)ccc1OCc1ccc(F)cc1 | -16.9% |
| COc1c(C)cc(C(=O)C2CCCN(S(=O)(=O)c3c(C)noc3C)C2)cc1C (stereo not given) | 50.3% (active) |
| CC(C)Cn1c(N)c(C(=O)NCc2cccs2)c2nc3ccccc3nc21 | 51.3% (active) |
| CC1CCCN(C(=O)CN2C(=O)c3ccccc3S2(=O)=O)C1 (stereo not given) | 58.2% (active) |
| Cc1nc(Nc2ccc(S(=O)(=O)N3CCCC3)cc2)c2nnn(Cc3ccccc3)c2n1 | 22.5% |
| COc1cccc(N2C(=O)CC(N3CCc4ccccc4C3)C2=O)c1 (stereo not given) | 2.65% |
| CC(=O)c1ccc(N2CCN(S(=O)(=O)c3ccc4c(c3)CC(=O)N4C)CC2)cc1 | -27.6% |
| CN1OC[C@@H]2CN(S(=O)(=O)c3cccc4ccccc34)[C@H](c3ccc(N4CCCCC4)cc3)C[C@@H]21 | 14.6% |
| OC[C@@H]1CN(Cc2ccncc2)C[C@H](n2cnc3c(N4CCN(c5ccccc5)CC4)ncnc32)O1 | 37.7% |
| CCCCCc1nnc(NC(=O)c2ccc(=O)n(C)n2)s1 | -18.4% |
| CC(=O)c1ccc(S(=O)(=O)NCCC(=O)N2CCN(c3ccccn3)CC2)cc1 | 0.71% |
| CCOc1ccc(NS(=O)(=O)c2ccc(Cl)c(C(=O)N(C)Cc3cccnc3)c2)cc1 | -2.69% |
| COC(=O)C1(S(=O)(=O)C2(C(=O)OC)CCCC2)CCCC1 | 10.4% |
| Cc1cnc(CN(C)C(=O)CC2C(=O)NCCN2Cc2cccc(F)c2F)[nH]1 (stereo not given) | 3.88% |
| CC(=O)Nc1ccc(NC(=O)C(C)OC(=O)c2ccccc2C(=O)c2ccc(Cl)c([N+](=O)[O-])c2)cc1 (stereo not given) | 51% (active) |
| COc1ccc(-c2nc3ccc(Br)cn3c2Cc2ccc(C)cc2)cc1OC | -36.6% |
| Cc1cc(OCc2ccc(C(=O)Nc3ccc(C(=O)O)cc3)o2)ccc1Cl | -33.7% |
| O=C(CN1C(=O)/C(=C/c2ccccc2F)Sc2ccccc21)NCc1cccnc1 | 44.7% |
| CC1CN(C2CCCCC2)c2nc3c(c(=O)n(C)c(=O)n3C)n2C1 (stereo not given) | -2.69% |
| CCOc1c2ccc(C(=O)NC3CCCc4ccccc43)cc2nn1CC (stereo not given) | 2.7% |
| OC[C@@H]1CN(Cc2ccc(-c3ccccc3)cc2)C[C@H](n2cnc3c(NC4CCCC4)ncnc32)O1 | 52.3% (active) |
| COc1cccc(C(=O)OCc2cc(=O)oc3c(C)c(C)ccc23)c1OC | 54.5% (active) |
